Measured values published in PubChem BioAssay (Tox21).
Inconclusive results are not listed. Calls of active or inactive are those of the source. Calls follow the shape of the full dose curve.

test: p53 small molecule agonists, cell-based qHTS assay with human liver microsomes (AID 1963577); conditions: HCT-116 p53RE-bla with human liver microsomes, ratio, 16 h; series mostly up to 66 µM; activation: at the top concentration;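 also: p53 response element beta-lactamase reporter cells with liver microsomes plus NADPH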
Description: National Center for Advancing Translational Sciences [NCATS]
Division of Preclinical Innovation [DPI]
U.S. Environmental Protection Agency [EPA]
National Institutes of Environmental Health Sciences [NIEHS]
National Toxicology Program [NTP]
U.S. Food and Drug Administration [FDA]
p53, a tumor suppressor protein, is activated following cellular insult, including DNA damage and other cellular stresses. The activation of p53 regulates cell fate by inducing DNA repair, cell cycle arrest, apoptosis, or cellular senescence. The activation of p53, therefore, is a good indicator of DNA damage and other cellular stresses. […] The activation of the reporter gene under culture conditions can be detected by fluorescence intensity.
Tox21 Assay Protocol Summary:
The p53RE-bla cells were dispensed at 4,000cells/3ul/well in 1536-well black-clear bottom plates. After the assay plates were incubated at 37 C, 5% CO2 incubator for 5 hours, 23 nL of compounds dissolved in DMSO, positive controls or DMSO only was transferred to the assay plate. Following compound addition, 3 uL of human liver microsomes (XenoTech, Kansas City, KS) at final concentration of 0.5 mg/mL and 1uL of Beta-Nicotinamide adenine dinucleotide 2-phosphate (NADPH) at final concentration of 0.5 mg/mL were transferred to the assay plate. The plates were incubated at 37 C for 16 hours. 1 uL of LiveBLAzer detection mixture was added to each well and the plates were incubated at room temperature in the dark for 2 h.
% is scaled to controls: 0 for no effect and ±100 for the full control effect.

SMILES | Potency | activation
COP(=O)(OC)OC | inactive | –
O=[N+]([O-])/C=C/c1ccccc1 | inactive | –
CC(C)(c1ccc(OCC2CO2)cc1)c1ccc(OCC2CO2)cc1 (stereo not given) | inactive | –
NC(=S)c1c(Cl)cccc1Cl | – | -0.722% (inactive)
CC(COc1ccc(Oc2ccccc2)cc1)Oc1ccccn1 (stereo not given) | – | -9.81% (inactive)
c1cc2c3c(cccc3c1)CC2 | inactive | –
CCCCN(CCCC)N=O | inactive | –
CC(C)=CCN1CC[C@@]2(C)c3cc(O)ccc3C[C@@H]1[C@@H]2C | – | 4.41% (inactive)
OCC(Br)CBr (stereo not given) | – | 0% (inactive)
CN(C)N | – | -1.88% (inactive)
CCCCNC(=O)n1c(NC(=O)OC)nc2ccccc21 | – | -14.6% (inactive)
CCC(C)C(C)(COC(N)=O)COC(N)=O (stereo not given) | – | 0.113% [at 30.3 µM] (inactive)
Cl/C=C/CCl | – | -0.9% (inactive)
CNC(C)(C)Cc1ccccc1 | – | 5.64% [at 30.3 µM] (inactive)
O=[N+]([O-])c1c(Cl)c(Cl)c(Cl)c(Cl)c1Cl | inactive | –
Oc1ccc(Cl)c(Cl)c1 | – | -1.62% (inactive)
CCCCOC(=O)CCC(=O)OCCCC | – | 3.54% (inactive)
N#Cc1ccc(O)cc1 | – | -6.81% (inactive)
ClCc1cccnc1 | inactive | –
Clc1ccc(C(c2ccc(Cl)cc2)C(Cl)(Cl)Cl)cc1 | inactive | –

SMILES | Potency | activation
CCC(C)(C)c1ccc(O)cc1 | inactive | –
N#CCCCCC#N | inactive | –
ClC1C(Cl)C(Cl)C(Cl)C(Cl)C1Cl (stereo not given) | inactive | –
CCN(CC)N=O | inactive | –
CCCCCCC#N | – | -1.74% (inactive)
O=NN1CCCCC1 | – | 2.29% (inactive)
Cc1ccc2c(C)cccc2c1 | – | 3.9% (inactive)
O=[N+]([O-])c1ccccc1-c1ccccc1 | – | -1.7% (inactive)
CCCCN(CC)C(=O)SCCC | inactive | –
CC(=O)[O][Hg][c]1ccccc1 | inactive | –
CCN(CC)c1ccccc1 | inactive | –
CCCC1COC(Cn2cncn2)(c2ccc(Cl)cc2Cl)O1 (stereo not given) | – | -12.4% (inactive)
C=CC#N | inactive | –
O=[N+]([O-])CCO | – | 2.7% (inactive)
CC(C)CON=O | inactive | –
COc1ccc2c(c1OC)C(=O)O[C@@H]2[C@H]1c2cc3c(cc2CCN1C)OCO3 | – | -0.0616% (inactive)
CCCCC(CC)CO[N+](=O)[O-] (stereo not given) | – | 0.667% (inactive)
Cc1ccc2ccccc2c1 | – | 2.08% (inactive)
[O-][Cl+2]([O-])O | inactive | –
ClC1=C(Cl)[C@]2(Cl)[C@@H]3[C@@H](Cl)[C@@H](Cl)C[C@@H]3[C@@]1(Cl)C2(Cl)Cl | – | -1.46% (inactive)
